Reference: the supplement of paper PMC11006884
The full data set covers some 6,500 targets. This sample favours those with a hit. About 2% of all pairs of compound and target were hits.

Compound: COC(=O)C#Cc1ccccc1 [methyl 3-phenylpropiolate]
Assay: log2 ratio of iodoacetamide-alkyne labeling of the cysteine site, DMSO over compound (competition); higher = stronger covalent engagement of the cysteine by the compound, active = 1 or more
Conditions: 500 µM; treatment time 1 h; system: HEK293T cell lysate
In short: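 Electrophile (500 µM) or vehicle was added to HEK293T lysate (2 mg/mL) for 1 h at ambient temperature before iodoacetamide alkyne labelling (1 h) and click coupling to sCIP-TMT reagents. After pooling, overnight trypsin digestion at 37 °C, streptavidin enrichment and acid elution, peptides were measured by Orbitrap Eclipse LC-MS/MS with FAIMS and quantified in FragPipe. Each cysteine's log2 competition ratio compares mean control-channel with mean compound-channel reporter intensity, control over compound. Data came from duplicate channels across three replicates, excluding cysteines quantified in only one replicate.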

Sequence of UniProt Q15398 (Q15398 whole entry, looked up): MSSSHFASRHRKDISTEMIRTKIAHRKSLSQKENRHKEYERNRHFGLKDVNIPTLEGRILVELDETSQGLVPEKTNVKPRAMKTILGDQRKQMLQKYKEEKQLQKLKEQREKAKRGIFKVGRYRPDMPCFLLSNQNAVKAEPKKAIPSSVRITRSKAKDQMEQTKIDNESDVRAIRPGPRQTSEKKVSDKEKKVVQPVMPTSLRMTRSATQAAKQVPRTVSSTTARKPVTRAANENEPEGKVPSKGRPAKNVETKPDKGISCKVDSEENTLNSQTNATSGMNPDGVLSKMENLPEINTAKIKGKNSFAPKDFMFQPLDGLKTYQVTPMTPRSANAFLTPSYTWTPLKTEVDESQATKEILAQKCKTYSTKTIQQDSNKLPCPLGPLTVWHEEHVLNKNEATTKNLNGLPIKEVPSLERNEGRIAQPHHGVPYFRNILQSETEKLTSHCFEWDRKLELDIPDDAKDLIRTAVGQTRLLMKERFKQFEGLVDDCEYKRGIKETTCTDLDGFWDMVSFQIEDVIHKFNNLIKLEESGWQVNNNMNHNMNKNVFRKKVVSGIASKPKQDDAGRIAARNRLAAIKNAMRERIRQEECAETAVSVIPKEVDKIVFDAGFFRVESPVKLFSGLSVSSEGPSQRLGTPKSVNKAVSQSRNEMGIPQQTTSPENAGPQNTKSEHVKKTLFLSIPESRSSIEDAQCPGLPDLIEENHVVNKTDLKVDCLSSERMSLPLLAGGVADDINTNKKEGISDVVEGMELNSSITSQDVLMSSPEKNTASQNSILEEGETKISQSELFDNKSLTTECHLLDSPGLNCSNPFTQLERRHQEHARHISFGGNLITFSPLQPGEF
Sequence of UniProt Q5JTD0 (Q5JTD0 whole entry, looked up): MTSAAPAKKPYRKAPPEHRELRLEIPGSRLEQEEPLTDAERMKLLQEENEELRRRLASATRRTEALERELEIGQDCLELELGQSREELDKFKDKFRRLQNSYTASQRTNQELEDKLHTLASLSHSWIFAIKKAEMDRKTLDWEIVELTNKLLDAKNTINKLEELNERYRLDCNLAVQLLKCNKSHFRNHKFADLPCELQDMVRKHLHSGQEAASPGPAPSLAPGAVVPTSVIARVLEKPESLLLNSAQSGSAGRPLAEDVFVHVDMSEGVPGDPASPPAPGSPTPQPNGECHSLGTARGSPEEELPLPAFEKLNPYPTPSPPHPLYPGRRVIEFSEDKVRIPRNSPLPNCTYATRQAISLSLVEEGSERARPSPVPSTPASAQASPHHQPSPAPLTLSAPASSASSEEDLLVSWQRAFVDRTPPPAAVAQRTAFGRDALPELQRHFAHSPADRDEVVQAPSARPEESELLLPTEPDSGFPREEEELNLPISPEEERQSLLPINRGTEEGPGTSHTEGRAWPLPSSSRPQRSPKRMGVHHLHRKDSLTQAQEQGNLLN
Sequence of UniProt Q10567 (Q10567 whole entry, looked up): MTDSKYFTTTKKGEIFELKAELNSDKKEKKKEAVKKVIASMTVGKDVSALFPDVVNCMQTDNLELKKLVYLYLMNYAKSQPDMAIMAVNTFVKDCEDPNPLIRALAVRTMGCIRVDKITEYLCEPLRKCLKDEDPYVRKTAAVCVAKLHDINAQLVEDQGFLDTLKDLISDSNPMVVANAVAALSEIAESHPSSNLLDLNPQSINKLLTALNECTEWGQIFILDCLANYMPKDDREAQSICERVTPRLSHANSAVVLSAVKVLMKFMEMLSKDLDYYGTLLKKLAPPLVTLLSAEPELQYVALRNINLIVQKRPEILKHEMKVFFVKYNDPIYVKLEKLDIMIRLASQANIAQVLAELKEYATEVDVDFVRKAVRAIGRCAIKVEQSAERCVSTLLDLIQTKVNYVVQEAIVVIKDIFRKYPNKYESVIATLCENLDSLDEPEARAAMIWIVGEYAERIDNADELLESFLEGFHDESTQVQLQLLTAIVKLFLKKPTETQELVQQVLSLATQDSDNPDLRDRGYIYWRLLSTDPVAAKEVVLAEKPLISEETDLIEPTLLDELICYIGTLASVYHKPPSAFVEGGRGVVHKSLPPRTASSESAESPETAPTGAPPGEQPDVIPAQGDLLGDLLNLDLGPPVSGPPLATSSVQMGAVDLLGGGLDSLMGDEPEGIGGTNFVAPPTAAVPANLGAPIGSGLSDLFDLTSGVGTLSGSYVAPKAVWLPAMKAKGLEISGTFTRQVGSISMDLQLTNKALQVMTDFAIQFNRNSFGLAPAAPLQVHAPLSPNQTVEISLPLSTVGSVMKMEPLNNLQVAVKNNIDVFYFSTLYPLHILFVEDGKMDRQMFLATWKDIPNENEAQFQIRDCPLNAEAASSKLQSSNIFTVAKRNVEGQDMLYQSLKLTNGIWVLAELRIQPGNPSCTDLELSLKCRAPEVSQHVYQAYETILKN
Sequence of UniProt Q15029 (Q15029 whole entry, looked up): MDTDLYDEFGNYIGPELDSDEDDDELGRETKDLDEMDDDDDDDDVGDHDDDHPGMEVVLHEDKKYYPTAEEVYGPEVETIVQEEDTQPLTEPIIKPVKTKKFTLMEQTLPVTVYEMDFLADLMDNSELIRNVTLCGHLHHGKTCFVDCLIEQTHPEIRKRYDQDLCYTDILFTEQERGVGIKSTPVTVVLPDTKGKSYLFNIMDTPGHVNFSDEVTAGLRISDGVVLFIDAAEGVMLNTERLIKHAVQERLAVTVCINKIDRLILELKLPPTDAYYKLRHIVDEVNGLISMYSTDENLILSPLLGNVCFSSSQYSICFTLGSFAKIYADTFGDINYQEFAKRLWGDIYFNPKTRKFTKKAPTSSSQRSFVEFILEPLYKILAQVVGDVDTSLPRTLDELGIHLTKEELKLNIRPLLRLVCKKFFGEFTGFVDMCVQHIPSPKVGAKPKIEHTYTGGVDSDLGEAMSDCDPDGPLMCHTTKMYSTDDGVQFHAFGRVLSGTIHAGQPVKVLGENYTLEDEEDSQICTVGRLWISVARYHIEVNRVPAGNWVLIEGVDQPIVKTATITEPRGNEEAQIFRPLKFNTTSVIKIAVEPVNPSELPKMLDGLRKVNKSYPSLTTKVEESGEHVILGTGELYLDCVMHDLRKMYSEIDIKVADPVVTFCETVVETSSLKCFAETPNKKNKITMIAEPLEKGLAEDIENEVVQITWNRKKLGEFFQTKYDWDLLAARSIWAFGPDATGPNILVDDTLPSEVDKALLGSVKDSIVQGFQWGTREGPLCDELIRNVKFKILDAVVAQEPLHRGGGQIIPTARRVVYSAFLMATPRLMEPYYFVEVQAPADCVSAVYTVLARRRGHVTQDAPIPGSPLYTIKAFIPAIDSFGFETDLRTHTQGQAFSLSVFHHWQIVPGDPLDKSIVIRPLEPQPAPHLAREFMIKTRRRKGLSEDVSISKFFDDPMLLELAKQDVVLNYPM
Sequence of UniProt P62633 (P62633 whole entry, looked up): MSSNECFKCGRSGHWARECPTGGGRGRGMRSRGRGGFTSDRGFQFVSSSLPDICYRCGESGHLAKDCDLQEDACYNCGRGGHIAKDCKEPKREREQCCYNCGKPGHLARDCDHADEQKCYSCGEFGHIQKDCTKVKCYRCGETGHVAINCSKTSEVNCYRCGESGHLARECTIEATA
Sequence of UniProt Q14790 (Q14790 whole entry): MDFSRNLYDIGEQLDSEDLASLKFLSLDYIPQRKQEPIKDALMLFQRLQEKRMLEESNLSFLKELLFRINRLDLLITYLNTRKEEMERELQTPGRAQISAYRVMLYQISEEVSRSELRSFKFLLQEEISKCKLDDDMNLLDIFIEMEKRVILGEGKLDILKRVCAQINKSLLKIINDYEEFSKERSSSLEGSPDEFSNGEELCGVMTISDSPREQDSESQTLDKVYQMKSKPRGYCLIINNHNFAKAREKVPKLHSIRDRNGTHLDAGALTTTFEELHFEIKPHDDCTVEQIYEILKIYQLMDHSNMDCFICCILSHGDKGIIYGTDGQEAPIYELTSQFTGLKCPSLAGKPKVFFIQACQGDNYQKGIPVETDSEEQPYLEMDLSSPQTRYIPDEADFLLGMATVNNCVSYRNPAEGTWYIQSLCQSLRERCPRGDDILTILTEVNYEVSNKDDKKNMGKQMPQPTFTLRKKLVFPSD
Sequence of UniProt Q13057 (Q13057 whole entry, looked up): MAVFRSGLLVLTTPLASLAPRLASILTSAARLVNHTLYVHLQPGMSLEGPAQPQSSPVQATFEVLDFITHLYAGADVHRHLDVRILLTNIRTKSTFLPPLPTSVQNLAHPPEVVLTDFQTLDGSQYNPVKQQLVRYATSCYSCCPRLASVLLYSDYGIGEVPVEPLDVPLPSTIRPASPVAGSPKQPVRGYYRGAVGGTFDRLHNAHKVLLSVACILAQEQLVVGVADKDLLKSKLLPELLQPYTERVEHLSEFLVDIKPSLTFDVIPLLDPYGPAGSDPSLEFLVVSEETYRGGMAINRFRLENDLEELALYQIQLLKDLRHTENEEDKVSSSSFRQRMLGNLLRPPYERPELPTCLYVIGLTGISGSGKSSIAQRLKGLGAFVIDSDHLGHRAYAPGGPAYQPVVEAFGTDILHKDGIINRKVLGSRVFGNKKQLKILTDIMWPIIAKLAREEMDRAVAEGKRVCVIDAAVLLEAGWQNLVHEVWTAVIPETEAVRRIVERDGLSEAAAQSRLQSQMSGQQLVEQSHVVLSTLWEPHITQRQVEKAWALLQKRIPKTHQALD
Sequence of UniProt Q13642 (Q13642 whole entry, looked up): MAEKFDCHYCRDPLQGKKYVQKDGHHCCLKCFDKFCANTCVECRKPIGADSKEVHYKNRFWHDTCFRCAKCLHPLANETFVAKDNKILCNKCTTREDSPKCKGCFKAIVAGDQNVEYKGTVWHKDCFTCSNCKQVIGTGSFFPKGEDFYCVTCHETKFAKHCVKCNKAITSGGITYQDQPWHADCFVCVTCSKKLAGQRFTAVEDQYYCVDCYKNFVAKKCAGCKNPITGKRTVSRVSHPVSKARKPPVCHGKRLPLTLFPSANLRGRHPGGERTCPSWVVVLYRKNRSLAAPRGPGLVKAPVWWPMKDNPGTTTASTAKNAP

log2 ratio of iodoacetamide-alkyne labeling, inactive:
AP1B1 C129 (UniProt Q10567) 0.414
UniProt P61163_C222 0.293
UniProt P98164_C4047 0.464
TJAP1 C172 (UniProt Q5JTD0) 0.251
FHL1 C10 (UniProt Q13642) -0.136
NCAPD2 C1249 (UniProt Q15021) 0.179
CNBP C6 (UniProt P62633) 0.0447
UniProt P60891_C165 -0.19
EFTUD2 C144 (UniProt Q15029) 0.297

log2 ratio of iodoacetamide-alkyne labeling, active:
DLGAP5 C129 (UniProt Q15398) 1.38
COASY C140 (UniProt Q13057) 1.16
UniProt P62280_C60 2.21
CASP8 C360 (UniProt Q14790) 1.2
